Each structure is given as a SMILES string. Results filed as inconclusive are left out. Where a call stands in place of a potency, no number is given. Activity calls are given as the source filed them. Unless noted, the call rests on the fitted dose curve; in most records, active means well fitted curve in the direction sought with a large enough effect; inconclusive means small, poorly fitted or top-dose-only effect, or another doubt; inactive means no such curve, though single readings can be large; an effect the other way counts as inactive or inconclusive.

Alpha-galactosidase (Coffea arabica), sequence (Q42656 whole entry, looked up): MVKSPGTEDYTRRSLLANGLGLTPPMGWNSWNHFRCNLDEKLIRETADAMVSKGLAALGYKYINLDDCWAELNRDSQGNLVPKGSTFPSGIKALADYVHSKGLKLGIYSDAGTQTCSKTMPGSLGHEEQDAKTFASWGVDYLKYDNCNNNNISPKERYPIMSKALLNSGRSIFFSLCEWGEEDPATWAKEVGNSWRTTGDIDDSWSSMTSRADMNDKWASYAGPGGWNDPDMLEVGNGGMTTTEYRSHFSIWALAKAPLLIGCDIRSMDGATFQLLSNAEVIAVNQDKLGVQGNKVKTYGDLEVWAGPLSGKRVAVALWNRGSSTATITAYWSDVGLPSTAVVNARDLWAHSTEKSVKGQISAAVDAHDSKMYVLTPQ

For the first assay, the target named is Alpha-galactosidase (Coffea arabica) (UniProt Q42656). The experiment in a line: Counterscreen for Glucocerebrosidase Inhibitors: qHTS Assay for Coffee Bean alpha-Galactosidase at pH 4.5 (AID 957). To be noted: purified coffee bean alpha-galactosidase, fluorogenic substrate; series mostly up to 76.9 µM. Summed up:
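Enzyme is added first (2 nM final), then compounds titrated from 0.7 nM to 77 uM, then 80 uM 4-methylumbelliferyl alpha-D-galactopyranoside; after 20 min at room temperature a pH 10 NaOH/glycine stop precedes fluorescence reading at 365/440 nm.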
Take `Nn1nnc2ccccc21`: the call was inactive.

`NC/C=C\C(=O)O`: the compound was called inactive. As for `Cn1cc(C2=C(c3ccc(Cl)cc3Cl)C(=O)NC2=O)c2ccccc21`, the compound was called inactive.

The next assay has the same target. Description: Counterscreen for Glucocerebrosidase Inhibitors: qHTS Assay for Coffee Bean alpha-Galactosidase at pH 5.9 (AID 998). To be noted: coffee bean alpha-galactosidase enzyme assay; series mostly up to 76.9 µM. Summed up: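 In 50 mM citric acid pH 5.9 with 0.005% Tween-20, coffee bean enzyme hydrolyses 80 uM 4-MU alpha-D-galactopyranoside over 20 min at RT. Activity is normalized to controls; AC50 comes from Hill-modelled concentration-response data.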
`Nn1nnc2ccccc21`: the compound was called inactive. Turning to `NC/C=C\C(=O)O`, the compound was called inactive. Same read-out and setting: then `Cn1cc(C2=C(c3ccc(Cl)cc3Cl)C(=O)NC2=O)c2ccccc21`, with “inactive”.

Tested on in a further assay: not listed separately
The experiment in a line: Validation screen for inhibitors of Lassa infection (AID 463096; calls by dose curve). Conditions: Lassa virus infection, cell-based; series mostly up to 46.1 µM.
As for `O=C1c2c(O)cc(O)cc2OC(c2ccc(O)c(O)c2)C1O` (configuration not stated), the Potency result is “inactive”. For the compound `Nn1nnc2ccccc21`, the Potency entry was “inactive”.

In the case of `NC/C=C\C(=O)O`, the Potency result was “inactive”.

For the compound `Cn1cc(C2=C(c3ccc(Cl)cc3Cl)C(=O)NC2=O)c2ccccc21`, the Potency result was “inactive”. Same read-out and setting: then `C[C@@]1(C2CCCC2)Cc2cc(OCC(=O)O)c(Cl)c(Cl)c2C1=O`, with “inactive”.

Tested on in a further assay: not listed separately
The experiment in a line: Inducers of the Endoplasmic Reticulum Stress Response (ERSR) in human glioma: Validation (AID 504836). Conditions: human glioma cells, ER stress response reporter; series mostly up to 38.3 µM. The method in brief: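 Stably transfected U87-MG human glioma cells carrying a GRP78-based luminescent sensor were seeded at 1000 cells/well, pin-dosed with compounds and incubated 16 h. Luciferase reagent was then added, and end-point luminescence was read after 10 min at room temperature.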
As for `CCc1ccc(/C=C2/SC(=S)NC2=O)cc1`, the compound was called inactive. Same read-out and setting: then `O=C1c2c(O)cc(O)cc2OC(c2ccc(O)c(O)c2)C1O` (configuration not stated), with “inactive”. Same read-out and setting: then `Nn1nnc2ccccc21`, with “inactive”; and `NC/C=C\C(=O)O`, with “inactive”; and `Cn1cc(C2=C(c3ccc(Cl)cc3Cl)C(=O)NC2=O)c2ccccc21`, with “inactive”. For `C[C@@]1(C2CCCC2)Cc2cc(OCC(=O)O)c(Cl)c(Cl)c2C1=O`, the result was inactive.

Tested on in a further assay: not listed separately
Description: qHTS for Inhibitors of the Functional Ribonucleoprotein Complex (vRNP) of Lassa (LASV) Arenavirus: LASV Primary Screen - GLuc reporter signal (AID 1347082; calls by dose curve; tested in HEK293 reporter line; further: nearly all actives have a fitted effect of over 60% in size; further: potency means the concentration at half of the fitted maximal effect). Conditions: LASV minigenome vRNP, Gaussia luciferase reporter; series mostly up to 57.5 µM.
As for `Oc1ccc2c(c1)OCC1(O)Cc3cc(O)c(O)cc3C21` (configuration not stated), the Potency result is “inactive”.

`C=C1C[C@H](OC(=O)C(C)(O)CCl)C2C(=C)C(=O)O[C@@H]2C2C1C[C@H](O)[C@]2(O)CCl` (some centres not stated): the Potency entry is “inactive”. The same measure, in the same setting: then `CN1CCc2c(c3ccccc3n2Cc2ccc(C(=O)NO)cc2)C1`, with “inactive”. For `CCc1ccc(/C=C2/SC(=S)NC2=O)cc1`, the Potency result is “inactive”.

For `O=C1c2c(O)cc(O)cc2OC(c2ccc(O)c(O)c2)C1O` (configuration not stated), the Potency entry is “inactive”. Take `NS(=O)(=O)OC[C@@H]1C[C@@H](n2ccc3c(N[C@H]4CCc5ccccc54)ncnc32)C[C@H]1O`: the Potency entry is “inactive”. Still for that read-out and setting: then `O=C1NC(=O)C(=Cc2ccc3nccnc3c2)S1`, with “inactive”. Still for that read-out and setting: then `CCCCOP(=O)(O)OCCCC`, with “inactive”; and `COC1=C2C[C@@H](C)C[C@H](OC)[C@@H](O)[C@@H](C)C=C(C)[C@H](OC(N)=O)[C@@H](OC)C=CC=C(C)C(=O)NC(=CC1=O)C2=O`, with 9.68 µM (active). Still for that read-out and setting: then `COc1cc2c(cc1OC)[C@@H]1Cc3ccc(OC)c(OC)c3CN1CC2`, with “inactive”.

In the case of `Nn1nnc2ccccc21`, the Potency entry was “inactive”. Same read-out and setting: then `COc1cc(O)c2c(=O)c(-c3ccc(O[C@@H]4O[C@H](CO)[C@@H](O)[C@H](O)[C@H]4O)cc3)coc2c1`, with “inactive”; and `OCC1OC(n2cnc3c(NCc4ccccc4O)ncnc32)C(O)C1O` (configuration not stated), with “inactive”.

Turning to `NC/C=C\C(=O)O`, the Potency entry was “inactive”. Same read-out and setting: then `Nc1nc(F)nc2c1ncn2[C@@H]1O[C@H](COP(=O)(O)O)[C@@H](O)[C@H]1O`, with “inactive”; and `C=C1CCC2C(C)(C)[C@H](O)CC[C@@]2(C)[C@@H]1COc1cc(=O)oc2ccccc12` (some centres not stated), with “inactive”. The same measure, in the same setting: then `Clc1cc(Cl)cc(CNc2ncncc2-c2ccc3c(c2)OCO3)c1`, with “inactive”; and `O=C1NC(O)CCN1[C@@H]1O[C@H](CO)[C@H](O)[C@H]1O` (some centres not stated), with “inactive”. The same measure, in the same setting: then `CC/C=C\[C@H](O)[C@H](O)C1=C(C)C(=O)[C@]2(O1)C(=O)N[C@@](OC)(C(=O)c1ccccc1)C2O` (some centres not stated), with “inactive”; and `C[C@]12CC[C@@H]3c4ccc(O)cc4CC[C@H]3[C@H]1C[C@@H](O)[C@H]2O`, with “inactive”; and `CC=C(C(=CC)c1ccc(O)cc1)c1ccc(O)cc1`, with “inactive”. As for `C[C@]12CC[C@H]3C(=CCc4cc(O)ccc43)[C@@H]1CCC2=O`, the Potency entry was “inactive”. Still for that read-out and setting: then `COc1ccc(Cc2ccc(NC(N)=O)cc2)cc1-c1cccc(Cl)c1`, with “inactive”; and `O=C(c1ccc(C=Cc2n[nH]c3ccccc23)cc1)N1CCNCC1`, with “inactive”.

As for `Cc1nccc2c1[nH]c1ccc(Br)cc12`, the Potency entry is “inactive”.

As to `Cc1ccc([C@@H]2O[C@H](CO)[C@@H](O)[C@H](O)[C@@H]2O)cc1Cc1ccc(-c2ccc(F)cc2)s1`, the Potency entry was “inactive”. The same measure, in the same setting: then `Cn1cc(C2=C(c3ccc(Cl)cc3Cl)C(=O)NC2=O)c2ccccc21`, with “inactive”; and `COc1cc2c(cc1OC)C(C)N(Cc1ccc3c(c1)OCO3)CC2` (configuration not stated), with “inactive”. The same measure, in the same setting: then `O=C1NC(=O)C(=Cc2ccc(-c3ccc(F)cc3O)o2)S1`, with “inactive”; and `CCN(CC)CCCCNc1ncc2c(n1)N(C)C(=O)N(c1c(Cl)c(OC)cc(OC)c1Cl)C2`, with 34.3 µM (active).

For the compound `Nc1nc(Cl)nc2c1ncn2[C@@H]1O[C@H](COP(=O)(O)OP(=O)(O)OP(=O)(O)O)[C@@H](O)[C@H]1O`, the Potency result is “inactive”.

`COc1cc2c(Nc3ccc(Cl)c(Cl)c3F)ncnc2cc1OCC1C[C@@H]2CN(C)C[C@H]2C1`: the Potency is 8.63 µM (active). Still for that read-out and setting: then `N#CNC(=NCCCCCCOc1ccc(Cl)cc1)Nc1ccncc1`, with 0.0343 µM (active); and `CC(C)C[C@H](NC(=O)CNC(=O)c1cc(Cl)ccc1Cl)B1OC(=O)CC(CC(=O)O)(C(=O)O)O1` (some centres not stated), with 7.69 µM (active).

In the case of `C=C1C(=O)O[C@H]2[C@H]1[C@H](OC(=O)/C(C)=C\C)C[C@]1(CO1)[C@@H]1[C@H](OC(C)=O)C=C(C)[C@]21O`, the Potency entry is “inactive”. Still for that read-out and setting: then `COc1cc(C(=O)O[C@H]2C/C(C)=C/CC[C@@]3(C)O[C@@H]3[C@H](O)[C@@H]2C(C)C)cc(OC)c1OC`, with “inactive”; and `OC1c2ccccc2N=C2CCCN21` (configuration not stated), with “inactive”; and `C[C@@H]1C(=O)O[C@H]2[C@H](O)[C@@]34[C@H]5CC(C(C)(C)C)[C@]36[C@H](OC(=O)[C@H]6O)O[C@]4(C(=O)O5)[C@@]12O` (some centres not stated), with “inactive”. Regarding `O=C(C=Cc1ccccc1O)c1ccccc1O`, the Potency entry was “inactive”. Same read-out and setting: then `C[C@@]1(C2CCCC2)Cc2cc(OCC(=O)O)c(Cl)c(Cl)c2C1=O`, with “inactive”.
